These results are taken from paper PMC12864922, “TDP-43 directly inhibits mRNA accumulation in neurites through modulation of mRNA stability”.

Numbering of substitutions follows the chain as printed. In all, about 9,900 sequences were measured (“r (bound/input frequency ratio)”: median about 0.7, highest 2% from about 6.5 on). Many of the other results were omitted from the sample, so the highest values are more common in it than they were.

Sequences and labels used below:
B1: ENSMUSG00000031028.245|Tub (ssRNA)
RNA: GGGAGUUCUACAGUCCGACGAUCGCUUCGAUAUCCGCAUGCUAGCCCUCCAUUGGGAUGGCACCACUCAUCUGGUGGGCUUGGGAACUCCAAGCUCUUGCCUGUGUGCCAUCUGUGAGAAGCUUCUUGGAGCUGAGACACCAGAGGGAAGCAAAGAGCAUUUAGACAUUGCUUUUUGCUUUGAAAUAGAUAUGUUUGGAAACGCUAAGUAGAAGUUUAAAAAGUAGAGUCAUGUAGAGUCAUGCUUUGAAUAUGUGGGUCAUGCUUUAGAUAUGAAGAGGCUAUGCAGGUAAGGAGGCUGGAUCUCUUGCGGUCGCACUAGUGUGGAAUUCUCGGGUGUCAAGG
B2: ENSMUSG00000028439.189|Fam219a|1:11;21:28 (ssRNA)
RNA: GGGAGUUCUACAGUCCGACGAUCGCUUCGAUAUCCGCAUGCUAACACACACACAUGUACCCGACACACACAUGAGCCUAUCUGUCCAGGGAACCAGAUUGGUGUCCGAGAUGAGGAAAUGGCUGUGGCCUGGGAAAUCAGUGAGAGGCCGCUUGGGAAUGAGAAUGCAGUGGACUGAAAGCACAGCCUGGCCAUCUGGAACCUGGGUUCUGGUCCCAGCCUCGGCAUUCUCCCUGAGCUCCUAAGCAAUUCCCAGGCUUCUCUAGGGCUUCAGUUCUCACAACUGGAAAAUAAAGAGUAGCUGCUCUUGCGGUCGCACUAGUGUGGAAUUCUCGGGUGUCAAGG
B3: ENSMUSG00000031028.94|Tub (ssRNA)
RNA: GGGAGUUCUACAGUCCGACGAUCGCUUCGAUAUCCGCAUGCUAAGCUCUGGUGGUCAGCAGAAAGCACUCCCACUUCAAAAGGGCCCAUUAGGCCCAAAGGGGGUUAGGAGUGGUAGGGAUAGGUGCGUGGCAGGUCCCUGCUAGGAUUGCAGGGGCCUGGCCAUGUGUAUUAGCUGGAGGCUUAGAAUGCUAGCUCAUUUGUUGCUACAGAUUUGCCCAGUGCUUGCACACGUAAGAACCCAGCUCUCAAGGCCAAAUAUCUGAGUGGAUGGGGAUGAUAGGAGUCAUCCAGUAGACUCCCUCUCUUGCGGUCGCACUAGUGUGGAAUUCUCGGGUGUCAAGG
B4: ENSMUSG00000058297.426|Spock2 (ssRNA)
RNA: GGGAGUUCUACAGUCCGACGAUCGCUUCGAUAUCCGCAUGCUAGUGGCAGGCCCCAGGGGUCCAGAAGUUUGUCCCUCUCUAAAACGCUCCCCACCCCAUACUGCUUUUCACCCCACUGAGACCGAGUCCCACAAAGGUAGGCAGAACAGCUGUUCCUGGUGGGGCUGAAGGUUCCCAAGUAGCUUCUAGUUAAGCAAGCUUCGUGUUUCCUCAGGAGCAAGGUCACACAGGUCAGAUUAUUGUCGGUCCUGCGGGCCUCAUCCUUGAAUAAGCUGCCUGCCCAGUUCCUCCAUCCGUGUUCCCUCUUGCGGUCGCACUAGUGUGGAAUUCUCGGGUGUCAAGG
B5: ENSMUSG00000061578.1443|Ksr2|85:89;180:184 (ssRNA)
RNA: GGGAGUUCUACAGUCCGACGAUCGCUUCGAUAUCCGCAUGCUAGCAAGUAGGAUGGAUGGAUGAGUGAGUGGAUAGGUAGGUAUAUAAAUGGAUGGAUGGGUGAUGGAUGGGUAAAUGAAUGGAUAGCAUACUGAAUGAAUGGAUGAUGGAUGAAUGGAUGGGUAGGUGGGUAGAUAGGUAUAUGAAUGAAUGGAUGAAUGGAUGGGUGAAUGGAUGGAUAGCAUACUGAAUAAAUGGAUGGAUGGAUGGAUUGAUUUGUGAAUGAAUGGAUGAAUGGAUGGGUAGGUGGGUGGAUGCAUAGGCUCUUGCGGUCGCACUAGUGUGGAAUUCUCGGGUGUCAAGG
B6: ENSMUSG00000061578.1450|Ksr2 (ssRNA)
RNA: GGGAGUUCUACAGUCCGACGAUCGCUUCGAUAUCCGCAUGCUAUAAAUGGAUGGAUGGGUGAUGGAUGGGUAAAUGAAUGGAUAGGUAUGUGAAUGAAUGGAUGAUGGAUGAAUGGAUGGGUAGGUGGGUAGAUAGGUAUAUGAAUGAAUGGAUGAAUGGAUGGGUGAAUGGAUGGAUAGGUAUGUGAAUAAAUGGAUGGAUGGAUGGAUUGAUUUGUGAAUGAAUGGAUGAAUGGAUGGGUAGGUGGGUGGAUGCAUAGGCAAGUAGAUGAAUGAAUAUGUGGGUAGAAGGGUGAGUGGGUGCUCUUGCGGUCGCACUAGUGUGGAAUUCUCGGGUGUCAAGG
B7: ENSMUSG00000061578.1448|Ksr2 (ssRNA)
RNA: GGGAGUUCUACAGUCCGACGAUCGCUUCGAUAUCCGCAUGCUAUAGGUAGGUAUAUAAAUGGAUGGAUGGGUGAUGGAUGGGUAAAUGAAUGGAUAGGUAUGUGAAUGAAUGGAUGAUGGAUGAAUGGAUGGGUAGGUGGGUAGAUAGGUAUAUGAAUGAAUGGAUGAAUGGAUGGGUGAAUGGAUGGAUAGGUAUGUGAAUAAAUGGAUGGAUGGAUGGAUUGAUUUGUGAAUGAAUGGAUGAAUGGAUGGGUAGGUGGGUGGAUGCAUAGGCAAGUAGAUGAAUGAAUAUGUGGGUAGAAGCUCUUGCGGUCGCACUAGUGUGGAAUUCUCGGGUGUCAAGG
B8: ENSMUSG00000061578.1451|Ksr2|37:41;132:136 (ssRNA)
RNA: GGGAGUUCUACAGUCCGACGAUCGCUUCGAUAUCCGCAUGCUAGAUGGAUGGGUGAUGGAUGGGUAAAUGAAUGGAUAGCAUACUGAAUGAAUGGAUGAUGGAUGAAUGGAUGGGUAGGUGGGUAGAUAGGUAUAUGAAUGAAUGGAUGAAUGGAUGGGUGAAUGGAUGGAUAGCAUACUGAAUAAAUGGAUGGAUGGAUGGAUUGAUUUGUGAAUGAAUGGAUGAAUGGAUGGGUAGGUGGGUGGAUGCAUAGGCAAGUAGAUGAAUGAAUAUGUGGGUAGAAGGGUGAGUGGGUGGAUGAACUCUUGCGGUCGCACUAGUGUGGAAUUCUCGGGUGUCAAGG
B9: ENSMUSG00000061578.1444|Ksr2|79:83;174:178 (ssRNA)
RNA: GGGAGUUCUACAGUCCGACGAUCGCUUCGAUAUCCGCAUGCUAAGGAUGGAUGGAUGAGUGAGUGGAUAGGUAGGUAUAUAAAUGGAUGGAUGGGUGAUGGAUGGGUAAAUGAAUGGAUAGCAUACUGAAUGAAUGGAUGAUGGAUGAAUGGAUGGGUAGGUGGGUAGAUAGGUAUAUGAAUGAAUGGAUGAAUGGAUGGGUGAAUGGAUGGAUAGCAUACUGAAUAAAUGGAUGGAUGGAUGGAUUGAUUUGUGAAUGAAUGGAUGAAUGGAUGGGUAGGUGGGUGGAUGCAUAGGCAAGUACUCUUGCGGUCGCACUAGUGUGGAAUUCUCGGGUGUCAAGG
B10: ENSMUSG00000061578.1441|Ksr2 (ssRNA)
RNA: GGGAGUUCUACAGUCCGACGAUCGCUUCGAUAUCCGCAUGCUACCAAUCAGGAAGGCAAGUAGGAUGGAUGGAUGAGUGAGUGGAUAGGUAGGUAUAUAAAUGGAUGGAUGGGUGAUGGAUGGGUAAAUGAAUGGAUAGGUAUGUGAAUGAAUGGAUGAUGGAUGAAUGGAUGGGUAGGUGGGUAGAUAGGUAUAUGAAUGAAUGGAUGAAUGGAUGGGUGAAUGGAUGGAUAGGUAUGUGAAUAAAUGGAUGGAUGGAUGGAUUGAUUUGUGAAUGAAUGGAUGAAUGGAUGGGUAGGUGGGCUCUUGCGGUCGCACUAGUGUGGAAUUCUCGGGUGUCAAGG
B11: ENSMUSG00000061578.1444|Ksr2 (ssRNA)
RNA: B9 RNA with C122G, A123U, U124A, A125U, C126G, C217G, A218U, U219A, A220U, C221G
B12: ENSMUSG00000061578.1442|Ksr2 (ssRNA)
RNA: GGGAGUUCUACAGUCCGACGAUCGCUUCGAUAUCCGCAUGCUAAGGAAGGCAAGUAGGAUGGAUGGAUGAGUGAGUGGAUAGGUAGGUAUAUAAAUGGAUGGAUGGGUGAUGGAUGGGUAAAUGAAUGGAUAGGUAUGUGAAUGAAUGGAUGAUGGAUGAAUGGAUGGGUAGGUGGGUAGAUAGGUAUAUGAAUGAAUGGAUGAAUGGAUGGGUGAAUGGAUGGAUAGGUAUGUGAAUAAAUGGAUGGAUGGAUGGAUUGAUUUGUGAAUGAAUGGAUGAAUGGAUGGGUAGGUGGGUGGAUGCUCUUGCGGUCGCACUAGUGUGGAAUUCUCGGGUGUCAAGG
B13: ENSMUSG00000061578.1439|Ksr2 (ssRNA)
RNA: GGGAGUUCUACAGUCCGACGAUCGCUUCGAUAUCCGCAUGCUAUUGAUUUAGAUGCCAAUCAGGAAGGCAAGUAGGAUGGAUGGAUGAGUGAGUGGAUAGGUAGGUAUAUAAAUGGAUGGAUGGGUGAUGGAUGGGUAAAUGAAUGGAUAGGUAUGUGAAUGAAUGGAUGAUGGAUGAAUGGAUGGGUAGGUGGGUAGAUAGGUAUAUGAAUGAAUGGAUGAAUGGAUGGGUGAAUGGAUGGAUAGGUAUGUGAAUAAAUGGAUGGAUGGAUGGAUUGAUUUGUGAAUGAAUGGAUGAAUGGACUCUUGCGGUCGCACUAGUGUGGAAUUCUCGGGUGUCAAGG
B14: ENSMUSG00000061578.1440|Ksr2 (ssRNA)
RNA: GGGAGUUCUACAGUCCGACGAUCGCUUCGAUAUCCGCAUGCUAUAGAUGCCAAUCAGGAAGGCAAGUAGGAUGGAUGGAUGAGUGAGUGGAUAGGUAGGUAUAUAAAUGGAUGGAUGGGUGAUGGAUGGGUAAAUGAAUGGAUAGGUAUGUGAAUGAAUGGAUGAUGGAUGAAUGGAUGGGUAGGUGGGUAGAUAGGUAUAUGAAUGAAUGGAUGAAUGGAUGGGUGAAUGGAUGGAUAGGUAUGUGAAUAAAUGGAUGGAUGGAUGGAUUGAUUUGUGAAUGAAUGGAUGAAUGGAUGGGUACUCUUGCGGUCGCACUAGUGUGGAAUUCUCGGGUGUCAAGG
B15: ENSMUSG00000061578.1445|Ksr2 (ssRNA)
RNA: GGGAGUUCUACAGUCCGACGAUCGCUUCGAUAUCCGCAUGCUAGAUGGAUGAGUGAGUGGAUAGGUAGGUAUAUAAAUGGAUGGAUGGGUGAUGGAUGGGUAAAUGAAUGGAUAGGUAUGUGAAUGAAUGGAUGAUGGAUGAAUGGAUGGGUAGGUGGGUAGAUAGGUAUAUGAAUGAAUGGAUGAAUGGAUGGGUGAAUGGAUGGAUAGGUAUGUGAAUAAAUGGAUGGAUGGAUGGAUUGAUUUGUGAAUGAAUGGAUGAAUGGAUGGGUAGGUGGGUGGAUGCAUAGGCAAGUAGAUGAACUCUUGCGGUCGCACUAGUGUGGAAUUCUCGGGUGUCAAGG
B16: ENSMUSG00000061578.1446|Ksr2 (ssRNA)
RNA: GGGAGUUCUACAGUCCGACGAUCGCUUCGAUAUCCGCAUGCUAUGAGUGAGUGGAUAGGUAGGUAUAUAAAUGGAUGGAUGGGUGAUGGAUGGGUAAAUGAAUGGAUAGGUAUGUGAAUGAAUGGAUGAUGGAUGAAUGGAUGGGUAGGUGGGUAGAUAGGUAUAUGAAUGAAUGGAUGAAUGGAUGGGUGAAUGGAUGGAUAGGUAUGUGAAUAAAUGGAUGGAUGGAUGGAUUGAUUUGUGAAUGAAUGGAUGAAUGGAUGGGUAGGUGGGUGGAUGCAUAGGCAAGUAGAUGAAUGAAUACUCUUGCGGUCGCACUAGUGUGGAAUUCUCGGGUGUCAAGG

Chain of TDP-43 (Q13148 whole entry): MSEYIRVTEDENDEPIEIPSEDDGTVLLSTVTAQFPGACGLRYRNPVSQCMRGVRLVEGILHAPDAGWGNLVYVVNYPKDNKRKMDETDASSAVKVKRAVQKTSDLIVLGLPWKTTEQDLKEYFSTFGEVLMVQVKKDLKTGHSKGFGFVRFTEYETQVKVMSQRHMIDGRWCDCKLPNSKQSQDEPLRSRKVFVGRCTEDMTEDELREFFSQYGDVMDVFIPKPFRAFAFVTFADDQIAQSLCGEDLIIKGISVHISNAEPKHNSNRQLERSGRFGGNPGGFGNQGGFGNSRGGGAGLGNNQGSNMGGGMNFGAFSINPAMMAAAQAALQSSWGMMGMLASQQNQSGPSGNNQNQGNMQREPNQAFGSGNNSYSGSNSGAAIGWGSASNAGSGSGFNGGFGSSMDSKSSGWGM

The target in this assay is TDP-43 (Homo sapiens, UniProt Q13148 1-414). The assay can be described thus: RNA Bind-n-Seq with designed 260-mer pool; 25 mM Tris-HCl, 150 mM KCl, 3 mM MgCl2, BSA (printed 500 mg/mL), 20 units/mL SUPERase IN; pH not stated; 500 nM RNA pool, 1 h, 4 C; TDP-43 5, 50, 500 nM; high values mean tight binding. Conditions: protein: recombinant; tags: SBP (GST cleaved off with PreScission; pGEX-GST-SBP). Put shortly:
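Binding (R) is the ratio of each oligo's mapped-read-normalized abundance in the bound fraction to its abundance in the input. To obtain it, SBP-tagged recombinant TDP-43 (5, 50 or 500 nM) on streptavidin beads was incubated with 500 nM of an in vitro-transcribed 260-nt 3′ UTR oligo pool for 1 h at 4 °C in 25 mM Tris-HCl, 150 mM KCl, 3 mM MgCl2, BSA and SUPERase IN. The RNA retained after washing was released with biotin, then reverse transcribed, amplified by PCR and sequenced.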
Regarding B1, the binding signal was 2.93 R (bound/input frequency ratio). Then B2, with 0.604 R (bound/input frequency ratio).

With B3, the binding signal was 0.759 R (bound/input frequency ratio). The result for B4 reads 0.272 R (bound/input frequency ratio); that for B5, 6.75 R (bound/input frequency ratio); that for B6, 4.15 R (bound/input frequency ratio). The result for B7 reads 6.14 R (bound/input frequency ratio); that for B8, 5.32 R (bound/input frequency ratio).

Consider B9, for which the binding signal is 5.84 R (bound/input frequency ratio).

Turning to B10, the binding signal was 5.22 R (bound/input frequency ratio).

Regarding B11, the binding signal was 3.7 R (bound/input frequency ratio). Then B12, with 7.5 R (bound/input frequency ratio). Then B13, with 6.02 R (bound/input frequency ratio); and B14, with 11.5 R (bound/input frequency ratio).

As for B15, the binding signal is 4.8 R (bound/input frequency ratio). Then B16, with 11 R (bound/input frequency ratio).
